{"source": "the supplement of paper PMC11026393", "test_system": "SH-SY5Y", "assay": "difference in mean normalized H2B-mRuby nuclear fluorescence intensity relative to DMSO control (normalized intensity difference (DMSO = 0)); higher = stronger increase in transgene reporter fluorescence", "conditions": "24 h", "protocol": "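Cancer cell lines stably expressing H2B-mRuby2 from a lentiviral PGK promoter were treated with each drug for 24 h and imaged on a Leica DMI8 (ex 541-551 / em 565-605 nm). Nuclei were segmented in CellProfiler. The value is the difference in mean per-nucleus normalized H2B-mRuby intensity versus DMSO-treated cells (about 3 repeats x 4 fields). Doxorubicin is itself fluorescent. Dasatinib is in nM.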"}
{"smiles": "Nc1ncn([C@@H]2O[C@H](CO)[C@@H](O)[C@H]2O)c(=O)n1", "note": "(concentration unit: uM)", "values": [{"measurement": "difference", "setting": "concentration: 1", "result": 0.0451}, {"measurement": "difference", "setting": "concentration: 2.5", "result": 0.0373}, {"measurement": "difference", "setting": "concentration: 5", "result": 0.0486}, {"measurement": "difference", "setting": "concentration: 10", "result": 0.0991}, {"measurement": "difference", "setting": "concentration: 20", "result": 0.0901}]}
{"smiles": "COc1cc2ncnc(Nc3ccc(F)c(Cl)c3)c2cc1OCCCN1CCOCC1", "note": "(concentration unit: uM)", "values": [{"measurement": "difference", "setting": "concentration: 1", "result": 0.0355}, {"measurement": "difference", "setting": "concentration: 2.5", "result": 0.0288}, {"measurement": "difference", "setting": "concentration: 5", "result": 0.0297}, {"measurement": "difference", "setting": "concentration: 10", "result": 0.0546}, {"measurement": "difference", "setting": "concentration: 20", "result": 0.086}]}
{"smiles": "COc1cc([C@@H]2c3cc4c(cc3[C@@H](O[C@@H]3O[C@@H]5CO[C@@H](C)O[C@H]5[C@H](O)[C@H]3O)[C@H]3COC(=O)[C@H]23)OCO4)cc(OC)c1O", "note": "(concentration unit: uM)", "values": [{"measurement": "difference", "setting": "concentration: 1", "result": 0.0162}, {"measurement": "difference", "setting": "concentration: 2.5", "result": 0.042}, {"measurement": "difference", "setting": "concentration: 5", "result": 0.0775}, {"measurement": "difference", "setting": "concentration: 10", "result": 0.0738}, {"measurement": "difference", "setting": "concentration: 20", "result": 0.0983}]}
{"smiles": "Cc1[nH]c2ccccc2c1CCNCc1ccc(/C=C/C(=O)NO)cc1", "note": "(concentration unit: nM)", "values": [{"measurement": "difference", "setting": "concentration: 10", "result": 0.13}, {"measurement": "difference", "setting": "concentration: 50", "result": 0.783}, {"measurement": "difference", "setting": "concentration: 100", "result": 1.09}, {"measurement": "difference", "setting": "concentration: 250", "result": 1.19}, {"measurement": "difference", "setting": "concentration: 500", "result": 1.16}]}
{"smiles": "COc1cccc2c1C(=O)c1c(O)c3c(c(O)c1C2=O)C[C@@](O)(C(=O)CO)C[C@@H]3O[C@H]1C[C@H](N)[C@H](O)[C@H](C)O1", "note": "(concentration unit: nM)", "values": [{"measurement": "difference", "setting": "concentration: 25", "result": -0.0232}, {"measurement": "difference", "setting": "concentration: 100", "result": 0.0095}, {"measurement": "difference", "setting": "concentration: 250", "result": 0.0862}, {"measurement": "difference", "setting": "concentration: 1000", "result": 0.155}, {"measurement": "difference", "setting": "concentration: 2500", "result": 0.202}]}
{"smiles": "Cc1nc(Nc2ncc(C(=O)Nc3c(C)cccc3Cl)s2)cc(N2CCN(CCO)CC2)n1", "note": "(concentration unit: nM)", "values": [{"measurement": "difference", "setting": "concentration: 25", "result": 0.0391}, {"measurement": "difference", "setting": "concentration: 100", "result": 0.111}, {"measurement": "difference", "setting": "concentration: 250", "result": 0.137}, {"measurement": "difference", "setting": "concentration: 1000", "result": 0.178}, {"measurement": "difference", "setting": "concentration: 2500", "result": 0.156}]}
